Experimental findings from the supplement of paper PMC10503962 are described below.

The structures appear in SMILES notation.

In this test the test system is Trichuris muris adult worms. Description: mean motility score (Paragon pixel variance) of adult worms (arbitrary units); higher = more motile worms, i.e. less anthelmintic effect; extreme values may be limits of the assay. Conditions: 100 µM; 24 h. Summed up: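 Each drug was tested with three worms in three wells, run over three separate occasions and vehicle and positive controls included. The worms were single adult Trichuris muris from infected NOD SCID mice, held for 24 h at 37°C and 5% CO2 in 100 μL RPMI-1640 with antibiotics and drug at 100 μM (1% v/v DMSO) in 96-well plates. Motility score was derived by Paragon pixel-variance analysis of films from an automated phenotyping platform and averaged over replicate wells.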
Molecule `CCn1cc(C(=O)O)c(=O)c2cc(F)c(N3CCNC(C)C3)c(F)c21` (stereo unspecified) [lomefloxacin] came in with a mean motility score of 3840. The same measure for `CC(C)c1ccc2oc3nc(N)c(C(=O)O)cc3c(=O)c2c1` [amlexanox]: 1570. In the case of `C[C@@H](C(=O)O)c1ccc(-c2ccccc2)c(F)c1` [tarenflurbil] it was 2130. The same measure for `CCN(CC)CCOc1ccc2nc(N(C)C)sc2c1.Cl.Cl` [diamthazole dihydrochloride]: 4190; for `O=C(O)c1cc(-c2ccc(F)cc2F)ccc1O` [diflunisal]: 1040.

On to `CC(C)c1c(C(=O)Nc2ccccc2)c(-c2ccccc2)c(-c2ccc(F)cc2)n1CC[C@@H](O)C[C@@H](O)CC(=O)O` [atorvastatin], for which the mean motility score was 2620. In turn, `CCCc1nc2c(C)cc(-c3nc4ccccc4n3C)cc2n1Cc1ccc(-c2ccccc2C(=O)O)cc1` [telmisartan] registered a mean motility score of 1900. As to `COC(=O)CCC(=O)CN.Cl` [methyl aminolevulinate hydrochloride], the mean motility score is 2550. The same measure for `C[C@@H](c1ncncc1F)[C@](O)(Cn1cncn1)c1ccc(F)cc1F` [voriconazole]: 4350; for `CC(=O)O[C@H]1C(=O)[C@@]2(C)[C@H]([C@H](OC(=O)c3ccccc3)[C@]3(O)C[C@H](OC(=O)[C@H](O)[C@@H](NC(=O)c4ccccc4)c4ccccc4)C(C)=C1C3(C)C)[C@]1(OC(C)=O)CO[C@@H]1C[C@@H]2O` [paclitaxel]: 1480; for `COc1cc2nccc(Oc3ccc(NC(=O)NC4CC4)c(Cl)c3)c2cc1C(N)=O` [lenvatinib]: 2500.
